Results filed as inconclusive are left out. Activity calls are given as the source filed them. How the source made its calls, unless noted: active means hit-call score of the fitted dose curve at least 0.9, where 1 is the maximum; inconclusive means response in the unintended direction; inactive means score below 0.9.
Columns and labels:
[1] = molecular target: human Ephrin type-A Receptor 1 (EphA1), EPHA1 (gene 2041) (UniProt P21709); assay: NVS_ENZ_hEphA1: NovaScreen (NVS) Enzymatic Assay for human Ephrin type-A Receptor 1 (EphA1) (AID 2283158);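 further: activity is signal loss versus DMSO meaning EphA1 kinase inhibition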
Chain of human Ephrin type-A Receptor 1 (EphA1), EPHA1 (gene 2041) (P21709 whole entry, looked up): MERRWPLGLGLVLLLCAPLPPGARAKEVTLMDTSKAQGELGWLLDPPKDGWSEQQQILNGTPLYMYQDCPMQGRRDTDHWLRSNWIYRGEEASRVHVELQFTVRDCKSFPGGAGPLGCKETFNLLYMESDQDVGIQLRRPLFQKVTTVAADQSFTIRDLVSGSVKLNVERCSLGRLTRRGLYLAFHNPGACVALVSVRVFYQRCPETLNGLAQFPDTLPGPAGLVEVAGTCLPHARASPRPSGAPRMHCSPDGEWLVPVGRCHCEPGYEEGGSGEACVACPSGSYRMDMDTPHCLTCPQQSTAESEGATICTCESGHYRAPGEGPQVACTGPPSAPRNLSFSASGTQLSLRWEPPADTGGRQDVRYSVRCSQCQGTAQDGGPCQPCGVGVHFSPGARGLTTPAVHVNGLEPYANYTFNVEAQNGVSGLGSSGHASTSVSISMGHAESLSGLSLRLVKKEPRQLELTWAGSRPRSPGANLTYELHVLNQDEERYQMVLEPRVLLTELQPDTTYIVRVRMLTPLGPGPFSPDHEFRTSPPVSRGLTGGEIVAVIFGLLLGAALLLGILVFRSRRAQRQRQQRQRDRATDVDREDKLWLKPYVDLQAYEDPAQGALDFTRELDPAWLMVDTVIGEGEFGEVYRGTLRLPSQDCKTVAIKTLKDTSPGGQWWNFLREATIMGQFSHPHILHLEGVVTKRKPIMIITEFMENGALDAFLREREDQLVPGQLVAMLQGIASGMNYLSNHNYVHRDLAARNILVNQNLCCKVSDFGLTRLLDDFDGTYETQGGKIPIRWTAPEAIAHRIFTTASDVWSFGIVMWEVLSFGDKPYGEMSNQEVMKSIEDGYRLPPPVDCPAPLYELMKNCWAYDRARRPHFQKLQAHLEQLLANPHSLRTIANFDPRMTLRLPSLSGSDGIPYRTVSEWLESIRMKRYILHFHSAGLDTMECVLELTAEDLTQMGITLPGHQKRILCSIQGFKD
Method in brief: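 Recombinant kinase, fluorescent substrate, mobility-shift separation, fluorescence read at 1 h. Single-point duplicates at 25 uM; hits (e.g., ≥30% inhibition) run singleton concentration-response, max 50 uM. DMSO = negative control/baseline.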

[2] = molecular target: human Phosphodiesterase 10 (PDE10), PDE10A (gene 10846) (UniProt Q9Y233); assay: NVS_ENZ_hPDE10: NovaScreen (NVS) Enzymatic Assay for human Phosphodiesterase 10 (PDE10) (AID 2283195)
Chain of human Phosphodiesterase 10 (PDE10), PDE10A (gene 10846) (Q9Y233 whole entry, looked up): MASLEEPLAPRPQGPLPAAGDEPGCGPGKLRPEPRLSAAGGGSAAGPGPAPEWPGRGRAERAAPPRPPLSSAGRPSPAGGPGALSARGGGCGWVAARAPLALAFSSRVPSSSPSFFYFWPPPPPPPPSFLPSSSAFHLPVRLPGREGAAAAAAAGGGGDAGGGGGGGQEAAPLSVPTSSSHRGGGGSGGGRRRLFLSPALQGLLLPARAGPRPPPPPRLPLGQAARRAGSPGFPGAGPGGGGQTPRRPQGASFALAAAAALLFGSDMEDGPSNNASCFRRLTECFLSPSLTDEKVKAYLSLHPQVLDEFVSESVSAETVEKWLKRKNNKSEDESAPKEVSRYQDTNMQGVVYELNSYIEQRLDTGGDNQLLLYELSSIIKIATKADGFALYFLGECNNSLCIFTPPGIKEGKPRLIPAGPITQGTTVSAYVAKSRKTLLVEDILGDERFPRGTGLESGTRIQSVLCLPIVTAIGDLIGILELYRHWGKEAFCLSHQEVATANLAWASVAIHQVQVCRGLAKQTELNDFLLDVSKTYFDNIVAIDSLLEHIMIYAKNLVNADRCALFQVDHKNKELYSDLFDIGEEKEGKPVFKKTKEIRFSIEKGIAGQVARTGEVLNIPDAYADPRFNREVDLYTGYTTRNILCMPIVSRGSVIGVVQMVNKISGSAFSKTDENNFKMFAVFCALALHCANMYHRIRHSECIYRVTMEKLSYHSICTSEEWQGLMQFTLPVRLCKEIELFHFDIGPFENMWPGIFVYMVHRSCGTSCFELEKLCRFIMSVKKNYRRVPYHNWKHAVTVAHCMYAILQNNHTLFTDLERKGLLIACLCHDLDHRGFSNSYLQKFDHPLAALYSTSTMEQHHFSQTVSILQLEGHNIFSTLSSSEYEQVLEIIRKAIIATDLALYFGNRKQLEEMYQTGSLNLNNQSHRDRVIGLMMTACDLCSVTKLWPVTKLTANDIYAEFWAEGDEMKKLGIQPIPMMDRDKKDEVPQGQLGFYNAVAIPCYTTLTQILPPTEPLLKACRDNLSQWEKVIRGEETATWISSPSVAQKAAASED
Method in brief: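 Biochemical single-readout PDE10A assay, cell-free, extracted protein. Compounds first screened at 25 uM in duplicate, hits then titrated to 50 uM max. Activity measured after 1 h; loss-of-signal fitted against DMSO negative control.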

[3] = molecular target: Peroxisome proliferator-activated receptor gamma (Homo sapiens) (UniProt P37231); assay: ATG_PPARg_TRANS: Attagene TRANS-FACTORIAL HepG2 Assay for human Peroxisome Proliferator-activated Receptor-gamma (PPARg) (AID 2283007)
Chain of Peroxisome proliferator-activated receptor gamma (Homo sapiens) (P37231 whole entry, looked up, the tested form may be a part): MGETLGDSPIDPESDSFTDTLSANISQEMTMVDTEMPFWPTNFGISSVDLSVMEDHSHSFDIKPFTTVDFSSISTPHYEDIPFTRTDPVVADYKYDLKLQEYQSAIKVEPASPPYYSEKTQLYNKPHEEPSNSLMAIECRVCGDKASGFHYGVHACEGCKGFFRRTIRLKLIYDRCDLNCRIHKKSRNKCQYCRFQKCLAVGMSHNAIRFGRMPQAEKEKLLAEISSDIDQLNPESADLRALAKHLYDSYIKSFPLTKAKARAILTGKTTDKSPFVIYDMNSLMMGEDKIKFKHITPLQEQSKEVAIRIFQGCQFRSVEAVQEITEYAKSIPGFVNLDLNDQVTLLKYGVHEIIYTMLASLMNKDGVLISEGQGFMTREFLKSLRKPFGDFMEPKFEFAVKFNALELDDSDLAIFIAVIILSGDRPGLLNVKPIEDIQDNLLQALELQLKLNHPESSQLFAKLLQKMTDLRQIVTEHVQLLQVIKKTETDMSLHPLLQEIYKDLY
Method in brief: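 Transient transfection of HepG2 with GAL4-UAS-driven reporter units; chemical dosing 24 h; total RNA → oligo(dT) RT → PCR with reporter primers → 6-FAM primer extension → HpaI digest 2 h 37 C → capillary electrophoresis. Positive direction vs DMSO.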

[4] = molecular target: rat Thyrotropin Releasing Hormone Receptor (TRH), Trhr (gene 25570) (UniProt Q01717); assay: NVS_GPCR_rTRH: NovaScreen (NVS) G Protein-Coupled Receptor Assay for rat Thyrotropin Releasing Hormone Receptor (TRH) (AID 2283329);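 further: hit means lower bound tracer signal versus DMSO baseline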
Chain of rat Thyrotropin Releasing Hormone Receptor (TRH), Trhr (gene 25570) (Q01717 whole entry, looked up): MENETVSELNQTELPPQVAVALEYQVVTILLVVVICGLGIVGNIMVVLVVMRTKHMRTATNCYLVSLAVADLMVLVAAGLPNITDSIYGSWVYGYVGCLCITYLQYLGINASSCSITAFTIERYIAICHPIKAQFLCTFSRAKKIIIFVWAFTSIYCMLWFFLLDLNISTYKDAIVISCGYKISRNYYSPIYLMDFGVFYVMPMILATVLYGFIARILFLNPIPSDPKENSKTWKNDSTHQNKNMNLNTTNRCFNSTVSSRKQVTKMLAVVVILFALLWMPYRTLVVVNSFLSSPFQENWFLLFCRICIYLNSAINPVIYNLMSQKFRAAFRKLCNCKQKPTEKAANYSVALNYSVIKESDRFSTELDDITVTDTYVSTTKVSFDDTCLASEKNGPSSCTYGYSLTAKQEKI
Method in brief: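 Cell-free radioligand binding on rat forebrain membranes; bound tracer measured by filter-based scintillation counting 4 hours after dosing. Loss of signal versus DMSO baseline indicates displacement; primary screen at 25 uM in duplicate, actives then run in concentration series.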

[5] = molecular target: Peroxisome proliferator-activated receptor gamma (Homo sapiens) (UniProt P37231); assay: NVS_NR_hPPARg: NovaScreen (NVS) Nuclear Receptor Binding Assay for human Peroxisome Proliferator-activated Receptor gamma (PPARg) (AID 2283370)
Method in brief: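 FP read-out, 2 h post-dose, cell-free extracted receptor protein. Signal loss vs DMSO negative control = binding activity. Single-conc duplicate HTS at 25 uM; concentration-response follow-up for actives.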

[6] = system: Thyroperoxidase (TPO), gene 54314; assay: CCTE_Simmons_AUR_rTPO: CCTE's Amplex UltraRed Assay for Thyroperoxidase (TPO) Inhibition, Simmons Lab (AID 2283662);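 further: potency for loss of signal meaning inhibition of peroxidase activity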
Method in brief: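 Rat thyroid microsomal TPO + 25 uM AUR in 200 mM K phosphate; cpd 5 nM–87.5 uM [final], 8 conc, 0.5% DMSO; 300 uM H2O2 starts rxn; 37C dark 30 min; endpoint FI 544/590 nm; n=3.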

[7] = molecular target: Bile acid receptor (Homo sapiens) (UniProt Q96RI1); assay: ATG_IR1_CIS: Attagene CIS-FACTORIAL HepG2 Assay for human Nuclear Receptor Subfamily 1 Group H Member 4 (NR1H4), IR1 submotif (AID 2282946; active means hit-call score of the fitted dose curve at least 0.9, where 1 is the maximum; inactive means score below 0.9); conditions: IR1 reporter transcription, actives raise or lower the signal
Chain of Bile acid receptor (Homo sapiens) (Q96RI1 whole entry, looked up, the tested form may be a part): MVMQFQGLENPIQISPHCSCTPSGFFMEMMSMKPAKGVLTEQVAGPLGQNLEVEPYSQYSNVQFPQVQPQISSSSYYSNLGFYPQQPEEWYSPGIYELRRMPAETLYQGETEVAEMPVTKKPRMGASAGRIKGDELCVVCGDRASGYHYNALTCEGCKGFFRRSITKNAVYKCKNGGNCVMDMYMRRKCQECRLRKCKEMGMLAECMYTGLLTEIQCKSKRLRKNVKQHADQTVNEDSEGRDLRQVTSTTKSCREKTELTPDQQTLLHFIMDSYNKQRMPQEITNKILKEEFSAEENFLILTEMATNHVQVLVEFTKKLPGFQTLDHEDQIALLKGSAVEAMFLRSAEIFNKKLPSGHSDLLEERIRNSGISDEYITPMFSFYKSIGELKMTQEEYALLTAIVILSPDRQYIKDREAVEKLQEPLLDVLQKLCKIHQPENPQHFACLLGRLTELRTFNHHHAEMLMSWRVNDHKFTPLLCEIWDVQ
Method in brief: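 Fluorescence of capillary-separated, HpaI-digested RT-PCR reporter products gave IR1-element mRNA induction in HepG2 cells 24 h after dosing. Endogenous transcription factors drove the cis-regulated reporters; activity was fitted bidirectionally against DMSO.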

[8] = molecular target: human RAR-related Orphan Receptor gamma (RORg), RORC (gene 6097) (UniProt P51449); assay: ATG_RORg_TRANS: Attagene TRANS-FACTORIAL HepG2 Assay for human RAR-related Orphan Receptor gamma (RORg) (AID 2283011)
Chain of human RAR-related Orphan Receptor gamma (RORg), RORC (gene 6097) (P51449 whole entry, looked up, the tested form may be a part): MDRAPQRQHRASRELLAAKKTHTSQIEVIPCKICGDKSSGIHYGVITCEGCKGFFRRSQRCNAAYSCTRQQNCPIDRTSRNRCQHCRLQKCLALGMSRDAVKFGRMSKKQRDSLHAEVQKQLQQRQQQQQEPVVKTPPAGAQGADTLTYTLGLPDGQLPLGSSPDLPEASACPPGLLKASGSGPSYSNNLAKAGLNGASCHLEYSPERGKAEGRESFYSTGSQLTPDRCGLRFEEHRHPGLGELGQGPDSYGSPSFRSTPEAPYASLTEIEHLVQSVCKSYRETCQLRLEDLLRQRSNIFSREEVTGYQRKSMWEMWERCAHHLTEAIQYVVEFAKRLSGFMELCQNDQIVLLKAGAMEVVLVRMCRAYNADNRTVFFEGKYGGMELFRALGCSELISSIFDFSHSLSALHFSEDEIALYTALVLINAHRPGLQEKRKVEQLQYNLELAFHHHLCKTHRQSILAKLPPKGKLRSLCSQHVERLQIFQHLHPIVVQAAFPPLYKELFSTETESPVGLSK
Method in brief: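 Transient MRTU transfection of HepG2 (TRANS format, exogenous NR-Gal4 chimera). 24 h dosing. Total RNA → oligo(dT) RT → PCR → 6-FAM labelling → HpaI cut → CE. Gain vs DMSO.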

SERPINA7 (gene 6906) = assay: CCTE_GLTED_hTBG: CCTE's human Thyroxine-binding Globulin (TBG) Inhibition Assay, Great Lakes Toxicology and Ecology Division (GLTED) Lab (AID 2284343);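 further: active chemicals lower fluorescence versus DMSO baseline by displacing probe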
Method in brief: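 Cell-free displacement of the fluorescent probe ANSA from human thyroxine-binding globulin after 2 h exposure. Read-out at ex 380/em 475 nm; DMSO baseline.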

TTR (gene 7276) = assay: CCTE_GLTED_hTTR_0.125uM: CCTE's human Transthyretin (hTTR) Inhibition Assay, with 0.125uM TTR, Great Lakes Toxicology and Ecology Division (GLTED) Lab (AID 2284431; active means hit-call score of the fitted dose curve at least 0.9, where 1 is the maximum; inactive means score below 0.9;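 further: hits lower the fluorescence signal relative to DMSO baseline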)
Method in brief: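 TTR 0.125uM + test chemical, 2 h; ANSA probe displacement; ex 380/em 475 fluorescence; signal loss vs DMSO control.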

[9] = CCTE_Deisenroth_AIME_384WELL_CTox_Inactive: Cytotoxicity Assessment (CTOX) in CCTE's 384-well Estrogen Receptor Transactivation Assay without AIME metabolic competence (metabolism negative), Deisenroth Lab (AID 2284039);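 further: cell viability via live-cell protease substrate cleaved to fluorescent probe; cells exposed 24 h to medium preincubated 2 h with alginate-water beads without S9; loss of fluorescence signal means loss of viability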
Method in brief: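 VM7Luc4E2 human breast cells received conditioned medium from a 2 h incubation of chemical with alginate-water microspheres (no S9), then were exposed 24 h. Viability was read as protease-substrate cleavage to a fluorescent probe; loss of signal was fitted bidirectionally over 0.002–200 uM.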

[10] = molecular target: human Norepinephrine Transporter (NET), SLC6A2 (gene 6530) (UniProt P23975); assay: NVS_TR_hNET: NovaScreen (NVS) Transporter Assay for human Norepinephrine Transporter (NET) (AID 2283377);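 further: cell-free membrane protein extracted from CHO cells expressing human NET; displacement of radioligand from human NET seen as loss of scintillation signal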
Chain of human Norepinephrine Transporter (NET), SLC6A2 (gene 6530) (P23975 whole entry, looked up): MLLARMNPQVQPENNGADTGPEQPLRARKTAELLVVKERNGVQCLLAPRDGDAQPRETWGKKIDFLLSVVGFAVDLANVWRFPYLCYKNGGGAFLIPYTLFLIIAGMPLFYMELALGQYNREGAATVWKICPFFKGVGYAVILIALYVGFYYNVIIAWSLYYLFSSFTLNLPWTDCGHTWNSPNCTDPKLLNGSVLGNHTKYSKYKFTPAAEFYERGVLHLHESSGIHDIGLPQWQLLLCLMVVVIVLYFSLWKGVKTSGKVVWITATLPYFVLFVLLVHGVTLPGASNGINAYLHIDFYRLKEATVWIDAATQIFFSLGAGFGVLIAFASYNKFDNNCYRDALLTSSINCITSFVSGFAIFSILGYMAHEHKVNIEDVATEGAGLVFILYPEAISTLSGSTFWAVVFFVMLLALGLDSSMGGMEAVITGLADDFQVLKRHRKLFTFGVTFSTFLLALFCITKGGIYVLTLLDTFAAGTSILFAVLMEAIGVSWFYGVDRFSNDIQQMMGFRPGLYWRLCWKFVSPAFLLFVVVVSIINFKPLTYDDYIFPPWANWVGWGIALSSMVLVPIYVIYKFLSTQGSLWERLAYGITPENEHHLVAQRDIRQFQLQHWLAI
Method in brief: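 CHO cell extracts expressing the transporter; tritiated or iodinated tracer displaced competitively; filtration plus scintillation readout at 1 h. Single-point duplicates at 25 uM, concentration series for follow-up; activity = signal drop relative to DMSO.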

[11] = read-out: Interleukin-8 (IL8), CXCL8 (gene 3576); assay: BSK_MyoF_IL8: BioMAP Diversity Plus: MyoF Assay for Interleukin-8 (IL8) Biomarker Activity (AID 2284261; active means hit-call score of the fitted dose curve at least 0.9, where 1 is the maximum; inactive means score below 0.9); conditions: primary human lung fibroblasts
Method in brief: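 Lung fibroblasts (human primary) → chemical exposure → 24 h → IL-8 measured by ELISA. Signal increase scored versus DMSO control.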

Decorin, DCN (gene 1634) = assay: BSK_MyoF_Decorin: BioMAP Diversity Plus: MyoF Assay for Decorin Biomarker Activity (AID 2284265; active means hit-call score of the fitted dose curve at least 0.9, where 1 is the maximum; inactive means score below 0.9); conditions: primary human lung fibroblasts
Method in brief: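 ELISA readout of decorin, 24 h post-dosing; primary human lung fibroblast (MyoF) culture; gain-of-signal fit vs DMSO baseline.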

[12] = BSK_MyoF_SRB: Viability Assessment in the BioMAP Diversity Plus: MyoF Assay (AID 2284267; active means hit-call score of the fitted dose curve at least 0.9, where 1 is the maximum; inactive means score below 0.9;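 further: total protein by SRB absorbance in parallel cultures as cytotoxicity measure; cells assessed 24 h after compound addition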); conditions: primary human lung fibroblasts
Method in brief: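 Cytotoxicity read-out: after 10% TCA fixation, parallel human lung fibroblast cultures were stained with 0.1% SRB at 24 h post-dosing and read at 560 nm; DMSO served as baseline.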

[13] = read-out: Matrix Metallopeptidase 1 (MMP1), MMP1 (gene 4312); assay: BSK_MyoF_MMP1: BioMAP Diversity Plus: MyoF Assay for Matrix Metallopeptidase 1 (MMP1) Biomarker Activity (AID 2284268; active means hit-call score of the fitted dose curve at least 0.9, where 1 is the maximum; inactive means score below 0.9); conditions: primary human lung fibroblasts
Method in brief: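 Cells: human lung fibroblasts. Exposure: 24 h chemical dosing. Detection: ELISA for MMP1. Analysis: upward fitting against DMSO negative control.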

[14] = read-out: TIMP metallopeptidase inhibitor 1 (TIMP1), TIMP1 (gene 7076); assay: BSK_MyoF_TIMP1: BioMAP Diversity Plus: MyoF Assay for TIMP metallopeptidase inhibitor 1 (TIMP1) Biomarker Activity (AID 2284269; active means hit-call score of the fitted dose curve at least 0.9, where 1 is the maximum; inactive means score below 0.9); conditions: primary human lung fibroblasts
Method in brief: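 Primary human lung fibroblasts, MyoF multiplex system; chemical exposure 24 h; TIMP-1 by ELISA; positive fitting direction vs DMSO control.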

[15] = CCTE_Padilla_ZF_Score.General: CCTE's 144 Hour Post-fertilization zebrafish Assay Score for General Malformation, Padilla Lab (AID 2284411; active means hit-call score of the fitted dose curve at least 0.9, where 1 is the maximum; inactive means score below 0.9)
Method in brief: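 Malformation, death and hatching were scored at 6 dpf by two blinded observers under a stereo microscope. Embryos were dosed singly from 6-8 hpf in sealed plates of 10% Hanks' at 26C and rinsed on 5 dpf; DMSO baseline.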

[16] = molecular target: Bile acid receptor (Homo sapiens) (UniProt Q96RI1); assay: OT_FXR_FXRSRC1_0480: Odyssey Thera (OT) 8-hour HEK293T Protein-Complementation Assay for Farnesoid X receptor/SRC-1 Co-activator (AID 2283383)
Method in brief: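 Binding of FXR to coactivator SRC-1 was read as fluorescence from a reconstituted split reporter in HEK293T cells, 8 h after chemical addition. Only increases in signal versus DMSO were fit.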

[17] = molecular target: Bile acid receptor (Homo sapiens) (UniProt Q96RI1); assay: OT_FXR_FXRSRC1_1440: Odyssey Thera (OT) 24-hour HEK293T Protein-Complementation Assay for Farnesoid X receptor/SRC-1 Co-activator (AID 2283384)
Method in brief: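 Protein-fragment complementation: FXR and SRC-1 fused to reporter fragments that reassemble on interaction, read by fluorescence intensity. Human HEK293T cells measured 24 h post-dose; positive-direction fit versus DMSO.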

Compound: CCCOCCC
- outcome [1]: inactive
- outcome [2]: inactive

Compound: Cc1cc(C)c(S(=O)(=O)O)cc1N=Nc1cc(S(=O)(=O)O)c2ccccc2c1O
- outcome [3]: inactive
- outcome [4]: inactive
- outcome [5]: inactive
- AC50 [6]: 14.5 µM (active)

Compound: CNC[C@H](O)[C@@H](O)[C@H](O)[C@H](O)CO
- outcome [7]: inactive

Compound: CC(C)CC(=O)O
- outcome [2]: inactive

Compound: CC(C)(C)NC(=O)[C@@H]1CN(Cc2cccnc2)CCN1C[C@@H](O)C[C@@H](Cc1ccccc1)C(=O)N[C@H]1c2ccccc2C[C@H]1O
- outcome [8]: inactive

Compound: O=C(c1ccccc1)c1ccccc1O
- AC50 (SERPINA7 (gene 6906)): 17.9 µM (active)
- AC50 (TTR (gene 7276)): 1.05 µM (active)

Compound: CCCCCCC1CCC(=O)O1 (stereo not given)
- outcome [3]: inactive
- outcome [4]: inactive
- outcome [9]: inactive

Compound: CN(C)c1ccc(C(c2ccccc2)c2ccc(N(C)C)cc2)cc1
- AC50 [10]: 31.7 µM (active)
- AC50 [6]: 10.6 µM (active)
- outcome [11]: inactive
- outcome (Decorin, DCN (gene 1634)): inactive
- outcome [12]: inactive
- outcome [13]: inactive
- outcome [14]: inactive
- AC50 [15]: 22.3 µM (active)

Compound: F[B-](F)(F)F
- outcome [5]: inactive

Compound: C=C1CC[C@H]2C[C@@H]1C2(C)C
- outcome [3]: inactive
- outcome [4]: inactive

Compound: c1cc(N(CC2CO2)CC2CO2)ccc1Cc1ccc(N(CC2CO2)CC2CO2)cc1 (stereo not given)
- AC50 [7]: 27.6 µM (active)

Compound: Nc1ccc(S(=O)(=O)Nc2cnc3ccccc3n2)cc1
- AC50 [6]: 0.715 µM (active)

Compound: O=C(Oc1ccccc1)c1ccccc1
- outcome [3]: inactive
- outcome [4]: inactive
- AC50 [16]: 45.2 µM (active)
- outcome [17]: inactive
- AC50 (SERPINA7 (gene 6906)): 8.47 µM (active)
- AC50 (TTR (gene 7276)): 24.2 µM (active)

Compound: CO[Si](CCCNCCN)(OC)OC
- outcome [8]: inactive

Compound: O=C(CC(C(=O)OC1CCCCC1)S(=O)(=O)O)OC1CCCCC1 (stereo not given)
- outcome [5]: inactive
- outcome [17]: inactive
- outcome [9]: inactive

Compound: Cc1cc(-n2nc3ccc(Cl)cc3n2)c(O)c(C(C)(C)C)c1
- outcome [11]: inactive
- outcome (Decorin, DCN (gene 1634)): inactive
- outcome [12]: inactive
- outcome [13]: inactive
- outcome [14]: inactive
- outcome [15]: inactive

Compound: CC[N+](CC)(CC(=O)Nc1c(C)cccc1C)Cc1ccccc1
- outcome [5]: inactive
- outcome [11]: inactive
- outcome (Decorin, DCN (gene 1634)): inactive
- outcome [12]: inactive
- outcome [13]: inactive
- outcome [14]: inactive

Compound: CC(=O)CCc1ccccc1
- outcome [2]: inactive

Compound: O=[N+]([O-])c1ccc2nc[nH]c2c1
- outcome [3]: inactive

Compound: O=C(C(=O)c1ccccc1)c1ccccc1
- outcome [11]: inactive
- outcome (Decorin, DCN (gene 1634)): inactive
- outcome [12]: inactive
- outcome [13]: inactive
- outcome [14]: inactive

Compound: CCOC(=O)c1ccccc1
- outcome [8]: inactive
- outcome [5]: inactive

Compound: CC[N+](CC)(CC(=O)Nc1c(C)cccc1C)Cc1ccccc1 (tested in a mixture with another compound)
- outcome [9]: inactive

Compound: Cc1ccccc1S(N)(=O)=O
- outcome [1]: inactive

Compound: OCCOCCOCCOCCOCCO
- outcome [8]: inactive

Compound: CN(C)N=Nc1ccccc1
- outcome [8]: inactive

Compound: CCO[Si](OCC)(OCC)c1ccccc1
- outcome [1]: inactive

Compound: NCc1ccccc1
- outcome [8]: inactive

Compound: CC(C)CC(=O)CC(C)C
- outcome [9]: inactive

Compound: CCCC(=O)OC
- outcome [8]: inactive

Compound: CCCCCCC(O)CCCCCCCCCCC(=O)OC (stereo not given)
- outcome [11]: inactive
- outcome (Decorin, DCN (gene 1634)): inactive
- outcome [12]: inactive
- outcome [13]: inactive
- outcome [14]: inactive

Compound: Clc1ccccn1
- AC50 [1]: 9.99 µM (active)

Compound: Cc1cc2nc3c(=O)[nH]c(=O)nc-3n(C[C@H](O)[C@H](O)[C@H](O)CO)c2cc1C
- AC50 [16]: 37.3 µM (active)
- AC50 [17]: 52.7 µM (active)

Compound: CC(=O)OC(C)(C)Cc1ccccc1
- outcome [16]: inactive
- outcome [17]: inactive
- outcome [9]: inactive

Compound: CCC(C)NC(N)=O (stereo not given)
- outcome [8]: inactive
- outcome [2]: inactive

Compound: CCCCCCCCCC/C=C/C1CC(=O)OC1=O (stereo not given)
- outcome [11]: inactive
- outcome (Decorin, DCN (gene 1634)): inactive
- outcome [12]: inactive
- outcome [13]: inactive
- outcome [14]: inactive

Compound: Oc1cccc2ccccc12
- AC50 [10]: 21 µM (active)
- outcome [17]: inactive
- AC50 [6]: 1.62 µM (active)
- outcome [9]: inactive
- AC50 [11]: 6.06 µM (active)
- outcome (Decorin, DCN (gene 1634)): inactive
- outcome [12]: inactive
- AC50 [13]: 12.1 µM (active)
- outcome [14]: inactive
- AC50 (SERPINA7 (gene 6906)): 4.58 µM (active)
- AC50 (TTR (gene 7276)): 3.07 µM (active)
